Laboratory results reported in PubChem BioAssay (NCI).
About 79,000 compounds went through this panel and 15% of them were active in at least one assay; those are over-represented in the sample as a whole. No stated cut-off is given here; in the data, active means growth inhibition above about 70%; inactive means the rest.

Assays:
[1] = NCI Yeast Anticancer Drug Screen. Data for the rad50 strain (AID 155);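 further: 0% = growth of vehicle-only cultures of the same strain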; conditions: S. cerevisiae rad50 strain growth inhibition; at 50.0 µM; active compounds read high
Outline: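 Compounds were tested on a yeast strain with an engineered DNA damage repair alteration; the reported value is growth inhibition normalised to vehicle treatment.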

[2] = NCI Yeast Anticancer Drug Screen. Data for the mec2-1 strain (AID 157); conditions: S. cerevisiae mec2-1 strain, at 50.0 µM, active compounds read high
Outline: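 Cells of the genetically defined mec2-1 yeast strain are incubated with test compound. Inhibition of growth is calculated against vehicle-treated controls.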

[3] = NCI Yeast Anticancer Drug Screen. Data for the sgs1 mgt1 strain (AID 161);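 further: 0% = growth of cultures given vehicle only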; conditions: S. cerevisiae sgs1 mgt1 strain, at 50.0 µM, active compounds read high
Outline: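 Inhibition of yeast growth, normalised to vehicle-treated controls, is reported for a strain bearing genetic alterations in DNA damage repair.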

[4] = NCI Yeast Anticancer Drug Screen. Data for the cln2 rad14 strain (AID 165);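 further: 0% = growth equal to vehicle treated cultures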; conditions: S. cerevisiae cln2 rad14 strain, at 50.0 µM, active compounds read high
Outline: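 The screen exposed genetically defined yeast (cln2 rad14) to test compounds and scored growth inhibition relative to vehicle-treated controls.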

[5] = NCI Yeast Anticancer Drug Screen. Data for the bub3 strain (AID 167); conditions: S. cerevisiae bub3 mutant strain, at 50.0 µM, active compounds read high
Outline: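 Growth of a checkpoint-deficient yeast mutant is measured after compound exposure. Values represent inhibition relative to vehicle.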

[6] = NCI Yeast Anticancer Drug Screen. Data for the mlh1 rad18 strain (AID 175); conditions: S. cerevisiae mlh1 rad18 strain growth inhibition; at 50.0 µM; active compounds read high
Outline: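 Compound-treated yeast growth, normalised to vehicle controls. Strain bears defined DNA repair mutations.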

Measured: growth inhibition

OCC(CO)(CO)CO
inactive: [1] 18.9% | [2] -0.7% | [3] -6.8% | [4] -16.1% | [5] 28.8% | [6] -5.3%

O=C(O)CSc1n[nH]c(-c2ccco2)n1
inactive: [1] -4.05% | [2] 4.25% | [3] 3% | [4] 14.1% | [5] 11.1% | [6] 7.7%

COc1cc(C2NCCC(c3ccccc3)(c3ccccc3)N2)cc(OC)c1OC (stereo not given)
inactive: [1] -30.9% | [2] -4.65% | [3] 5.25% | [4] 4.55% | [5] -7.6% | [6] 5.5%

Nc1ccc(Cl)cc1N=Cc1ccccc1[N+](=O)[O-]
inactive: [1] 35.5% | [2] 13.8% | [3] 49.5% | [4] -47.5% | [5] 17.6% | [6] 12.9%

C=C1C(=O)O[C@@H]2[C@@H]3[C@@H](C)C(=O)C=C[C@]3(C)CC[C@@H]12
inactive: [1] -15.9% | [2] -49.1% | [3] -11.2% | [4] 7.05% | [5] -35.6% | [6] -14.9%

COc1cccc2c1OC(=O)C(S(=O)(=O)c1ccccc1)C2 (stereo not given)
inactive: [1] -7.8% | [2] -3.95% | [3] 5.5% | [4] -37.5% | [5] -7.25% | [6] -3.65%

O=S(=O)(c1ccccc1)N1CCCCN(S(=O)(=O)c2ccccc2)COC1
inactive: [1] 5.25% | [2] -7.45% | [3] -1.65% | [4] -9.85% | [5] -7.45% | [6] -5.35%

O=c1c2cc(S(=O)(=O)Nc3ccccc3Cl)ccc2ncn1NS(=O)(=O)c1ccc(Br)cc1
inactive: [1] 35.2% | [2] 1.8% | [3] 31.9% | [4] -0.4% | [5] 19.5% | [6] 23.9%

COc1ccc(Br)cc1/C=N\NC(=O)c1ccccc1N(C)C
inactive: [1] -24.2% | [2] -11.6% | [3] -10.8% | [4] 6.6% | [5] -3.05% | [6] -4.25%

N#Cc1ccc([N+](=O)[O-])n1CCO
inactive: [1] 9.7% | [2] 8.7% | [3] 35% | [4] -0.05% | [5] 15.6% | [6] 19.3%

Cc1ccc(/C=N/NC(N)=S)c(C)c1
inactive: [1] 8.5% | [2] -25.4% | [3] 17.3% | [4] -30.9% | [5] 7.15% | [6] 16.6%

CC(=O)O[C@H]1C[C@H]2[C@@H](OC(C)=O)/C=C3\C[C@](C)(C(=O)[C@H](O)C(=C1C)C2(C)C)[C@@H](O)C[C@@H]3OC(=O)[C@H](O)[C@H](c1ccccc1)N(C)C
inactive: [1] 7.3% | [2] -0.45% | [3] -8.6% | [4] -10.3% | [5] -1.4% | [6] 2.4%

CS(=O)(=O)OC1COCC1OS(C)(=O)=O (stereo not given)
inactive: [1] 8% | [2] 6.15% | [3] 9.05% | [4] -0.8% | [5] -5.3% | [6] -6.1%

Cc1cc(C)n(/N=C/c2ccco2)c(=O)c1C#N
inactive: [1] -20.3% | [2] -33.1% | [3] -26.1% | [4] 11.4% | [5] -17.5% | [6] -10.7%

COC(=O)CN1C(=O)OC(c2ccccc2)C1=O (stereo not given)
inactive: [1] -0.4% | [2] 1.15% | [3] -4.1% | [4] 8.15% | [5] -3.85% | [6] -13.4%

CCNc1nnc(-c2nsc3ccccc23)s1
inactive: [1] -12.7% | [2] -36.1% | [3] -10.1% | [4] -11.5% | [5] -27.5% | [6] -18.9%

c1ccc(CCN2CCN=C2Cc2ccccc2)cc1
inactive: [1] 13.8% | [2] 8% | [3] 0.95% | [4] -32.8% | [5] -27.1% | [6] 9.3%

Cc1c(C(=O)Nc2ccc(Cl)c(C(F)(F)F)c2)oc2cc(O)ccc2/c1=N\NC(N)=S
inactive: [1] -12.3% | [2] -14.4% | [3] -23.6% | [4] -7.85% | [5] -7.35% | [6] -17.4%

CCNC(=S)Nc1ccc(OCC)cc1
inactive: [1] 14.2% | [2] 24.3% | [3] 31.4% | [4] -18.1% | [5] 33.9% | [6] 16.4%

CCOC(=O)C1SC(=S)N(c2ccccc2)C1N (stereo not given)
inactive: [1] -3.75% | [2] 14.6% | [3] 39.8% | [4] -11.6% | [5] -4.45% | [6] 11.8%
